In the library only some 2.3% were active in any assay of this set; here they are far more common.
Mcl-1 Bim block: disrupts Bim peptide binding to human Mcl-1; Bead-based flow cytometry, Bim peptide-Mcl-1 binding; AID 1009; Q07820; 0.1% of 190,000 active; inhibition, % at 10 µM; in the data active means inhibition above about 40%;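 further: 0% = no compound tracer wells and 100% = peptide blocker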
Target sequence (Q07820 whole entry, looked up): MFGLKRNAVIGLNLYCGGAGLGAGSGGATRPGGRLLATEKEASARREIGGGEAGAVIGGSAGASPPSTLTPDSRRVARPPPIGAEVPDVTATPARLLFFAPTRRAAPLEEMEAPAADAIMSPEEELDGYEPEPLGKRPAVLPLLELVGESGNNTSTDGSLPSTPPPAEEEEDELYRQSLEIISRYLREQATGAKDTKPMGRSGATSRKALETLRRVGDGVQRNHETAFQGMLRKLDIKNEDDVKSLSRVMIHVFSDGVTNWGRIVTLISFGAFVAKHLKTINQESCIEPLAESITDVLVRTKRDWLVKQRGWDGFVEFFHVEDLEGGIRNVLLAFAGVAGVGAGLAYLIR
MCL1-BIM inh: disrupts human MCL1 binding to BIM-BH3 peptide | Q07820 | GST-MCL1 / FITC-Bim-BH3 fluorescence polarization | inhibition, % at 10.9 µM | 0.68% of 320,000 active | AID 2057;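 active means inhibition above the mean inhibition of all tested compounds plus 3 SD, set per campaign, cut at about 40% in these data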;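 further: 0% = DMSO wells and 100% = unlabeled Bim-BH3 peptide control; higher means more loss of mP so more displacement of Bim peptide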
BCLXL inh: Bcl-xL (human) inhibition | AID 2129 | GST-Bcl-xL / FITC-Bim BH3 peptide fluorescence polarization | inhibition, % at 10.9 µM | 0.7% of 320,000 active;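 active means inhibition above the mean of all tested compounds plus 3 SD, cutoff set per campaign, cut at about 30% in these data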;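 further: 0% = DMSO wells and 100% = unlabeled Bim-BH3 peptide competitor; inhibitors lower millipolarization by displacing the labeled peptide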
Target sequence (Q07817 whole entry, looked up): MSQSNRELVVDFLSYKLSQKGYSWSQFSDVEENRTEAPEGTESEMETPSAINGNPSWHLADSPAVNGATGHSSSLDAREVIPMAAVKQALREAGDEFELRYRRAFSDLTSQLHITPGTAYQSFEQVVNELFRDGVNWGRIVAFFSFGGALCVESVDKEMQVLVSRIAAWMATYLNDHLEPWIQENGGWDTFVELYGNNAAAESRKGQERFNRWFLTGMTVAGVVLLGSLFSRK
Mcl1-Bid inh: Mcl-1/Bid interaction inhibition. inhibition, % at 21.7 µM. AID 1021. TR-FRET Mcl-1/Bid-Dy647 peptide binding, 1536-well. 0.97% of 220,000 active. Q07820;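 active means compounds that cut the binding signal by more than half at the single screening dose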;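 further: His-tagged Mcl-1 with europium anti-His antibody binding Bid BH3 peptide; 0% = Mcl-1 plus peptide wells and 100% = peptide-only wells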
GLD-1 TGE inh: GLD-1-TGE RNA interaction inhibition (C. elegans). Q17339. purified GLD-1 + fluorescein TGE RNA, fluorescence polarization. inhibition, % at 5.96 µM. 0.44% of 320,000 active. AID 2280;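 active means percent inhibition above a per-plate cutoff, the plate mean of test compounds plus 3 SD, cut at about 30% in these data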;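 further: 0% = DMSO wells with GLD-1 and probe and 100% = wells lacking GLD-1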
Mcl1-Noxa inh: Mcl-1/Noxa interaction inhibition | AID 1022 | inhibition, % at 21.7 µM | 1.5% of 220,000 active | TR-FRET Mcl-1/Noxa peptide binding, 2 h;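 active means compounds that cut the protein-peptide binding signal by more than 50% relative to plate controls in a single-dose test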;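 further: His-tagged Mcl-1 with rhodamine Noxa BH3 peptide and terbium anti-His antibody; 0% = Mcl-1 plus Noxa peptide wells and 100% = peptide-only wells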
An asterisk follows results filed as active; . = not tested or not shown.

SMILES | Mcl-1 Bim block | MCL1-BIM inh | BCLXL inh | Mcl1-Bid inh | GLD-1 TGE inh | Mcl1-Noxa inh
CC1CCN(CCCCOc2ccc([N+](=O)[O-])cc2)CC1 | -3 | -3 | 0 | 10 | 1 | 9
CCN1CCCc2cc(CN(CCN3CCOCC3)C(=S)Nc3cccc(OC)c3)ccc21 | 1 | 26 | 21 | -93 | 7 | 60*
COc1cccc(OC)c1C(=O)N1CCN(Cc2ccncc2)CC1 | -6 | -2 | -1 | 71* | -2 | 2
Cc1ccc(C(=O)Nc2nnc(NC(=S)Nc3ccccc3)s2)cc1 | -3 | 9 | 9 | -28 | 10 | -27
COc1ccc(OC)c2[nH]c(=O)c(CCNS(=O)(=O)c3ccc(C)cc3)cc12 | -1 | 6 | 6 | 1 | -2 | 3
Cc1ccc(C)c(NC(=S)N(Cc2cccc(Br)c2)CC2CCC(C(=O)O)CC2)c1 (stereo not drawn) | -1 | -3 | 6 | -20 | 5 | 1
CCCCCCc1cc2cc(S(=O)(=O)c3ccc(Cl)cc3)c(=O)oc2cc1O | 0 | -3 | 1 | 7 | 30 | 2
Cn1c2ccccc2c2nnc(SCC(=O)Nc3cccc(O)c3)nc21 | . | 10 | 11 | . | 9 | .
Cc1c([N+](=O)[O-])c(C(=O)Nc2ccc3c(c2)OCCO3)nn1C | 0 | 7 | 1 | 73* | 4 | 0
CCOC(=O)C1CCN(CC(=O)Nc2c(C(=O)OC)[nH]c3ccccc23)CC1 | -1 | . | . | -33 | . | 13
CCN1C(=O)C(C)S/C1=N\S(=O)(=O)c1ccc(F)cc1 (stereo not drawn) | -1 | 8 | 3 | 1 | 4 | 75*
CCOc1cc(/C=C2/NC(=O)N(CC(=O)Nc3cccc(C)c3)C2=O)ccc1OCC(N)=O | 1 | -4 | 2 | 3 | 6 | 59*
O=C1Nc2ccc(Cl)cc2C(C#CC2CC2)(C(F)(F)F)O1 (stereo not drawn) | . | 5 | 5 | . | 5 | .
O=C(O)CC12CC3CC(C1)CC(n1ncc(NCc4ccccc4Cl)c(Cl)c1=O)(C3)C2 | . | -8 | 1 | 57* | 1 | 19
Cc1ccccc1NC(=S)N1CCN(c2ccccc2)CC1 | . | 7 | 0 | . | 6 | .
C=CC(c1ccccc1)C(C(=O)c1ccccc1)N(C)C (stereo not drawn) | -1 | . | . | 82* | . | -9
COc1ccc(N/C=C2\C(=O)CCc3c2oc2cc(Cl)c(O)c(Cl)c32)cc1 | . | 32 | 6 | 86* | 1 | 74*
CCCNC(C)C(=O)Nc1ccccc1C (stereo not drawn) | -1 | 7 | -2 | -3 | -2 | -26
CCCCCCC(=O)O | . | . | . | . | 1 | .
CCOc1ccc(C(=O)Nc2nnc(NC(=S)Nc3ccccc3)s2)cc1 | 64* | 3 | 3 | -31 | -1 | 27
Cc1ccc(-c2nc(Nc3ccc(N4CCOCC4)cc3)c3ccccc3n2)cc1 | . | 25 | 0 | -52 | 12 | 64*
O=C(O)c1ccc(Nc2nc(-c3cc4ccccc4oc3=O)cs2)cc1O | 0 | . | . | -87 | . | 97*
CCN(CC)S(=O)(=O)c1cccc(C(=O)NCC2CCCCC2)c1 | . | -5 | 0 | . | 1 | .
O=C1N=C(c2ccccc2)S/C1=C\c1cccs1 | -8 | 13 | 5 | -28 | -8 | 72*
CNC(=O)c1ccc(Nc2nnc(-c3ccc(O)cc3)c3ccccc23)cc1 | . | 3 | 7 | . | -10 | .
SMILES | Mcl-1 Bim block | MCL1-BIM inh | BCLXL inh | Mcl1-Bid inh | GLD-1 TGE inh | Mcl1-Noxa inh
Cc1cc(C)n(Cc2cccc(F)c2)c(=O)c1C#N | -9 | 3 | 0 | 96* | 3 | 13
C=CCNC(=O)c1cccc2c1C(=O)c1ccc(N3CCCC3)cc1S2(=O)=O | . | . | . | . | 43* | .
CCOC(=O)c1sc2nc3c(cc2c1N)COC(C(C)C)C3 (stereo not drawn) | 0 | -2 | 2 | -22 | 4 | -6
Cc1ccc(S(=O)(=O)C(CCC(=O)N2CCOCC2)S(=O)(=O)c2ccc(C)cc2)cc1 | 1 | 12 | 7 | -15 | 3 | 100*
CCOc1ccccc1/C=C(/NC(=O)c1ccccc1)C(=O)N1CCCCC1 | . | -5 | -2 | . | 2 | .
Cc1ccc(N2NC(=O)/C(=C\c3cc4c(cc3[N+](=O)[O-])OCO4)C2=O)cc1C | 1 | 16 | 10 | 5 | 4 | 100*
CCOC(=O)C1=C(COC(=O)c2ccc([N+](=O)[O-])o2)NC(=O)NC1C (stereo not drawn) | . | -21 | -13 | . | 4 | .
O=C(Nc1cc2cccc([N+](=O)[O-])c2oc1=O)c1cccs1 | 0 | 7 | -3 | -30 | -1 | 62*
CC(C)C[C@H]1COCCS(=O)(=O)N1Cc1ccc(Cl)c(Cl)c1 | . | -9 | 67* | . | 1 | .
COc1ccc(NC(=O)CN2CCCCCC2)cc1OC | . | -1 | 1 | . | 1 | .
O=C(NC(=S)NCCC1=CCCCC1)c1ccccc1Br | -5 | 34 | 16 | -53 | 3 | 68*
Cc1ccc(NC(=S)NC2CCCCC2)cc1S(=O)(=O)N(C)C | 0 | -1 | 3 | -24 | -11 | 6
CN1C(=O)/C(=C/c2coc3ccc(O)cc3c2=O)SC1=S | . | -12 | -12 | -5 | -15 | 54*
CCN1C(=O)/C(=C\c2cn(-c3ccccc3)nc2-c2cccnc2)SC1=S | 0 | . | . | 56* | . | 4
O=C1C2CC=C(Cl)CC2C(=O)N1CN(Cc1ccco1)CN1C(=O)C2CC=C(Cl)CC2C1=O (stereo not drawn) | -3 | 51* | 45* | -77 | 44* | 39
CCOc1ccc(NC(=O)C(c2ccccn2)N(C(=O)CCl)c2ccc(OCC)cc2)cc1 (stereo not drawn) | -4 | 6 | 16 | -20 | 9 | 4
CC1CCC(NC(=O)CN2C(=O)NC(C)(C)C2=O)CC1 (stereo not drawn) | . | -17 | -9 | . | 7 | .
N#C/C(=C(\O)c1cc(Cl)sc1Cl)c1nc2ccccc2[nH]1 | . | -4 | 0 | . | -11 | .
Cc1ccc(OCCCCn2cnc3ccccc32)c(C)c1 | 1 | 0 | 7 | 54* | 5 | 28
COc1ccc(-c2csc(NC(=S)NC(=O)/C=C/c3ccco3)n2)cc1Br | . | 4 | 0 | 8 | 7 | 66*
Cc1cc(NC(=O)NC(=O)c2ccccc2)no1 | . | -1 | 6 | . | -3 | .
COc1cc(OC)cc(C(=O)N(CCCN2C(=O)c3cccc4cccc(c34)C2=O)c2cccc(OC)c2)c1 | -3 | -6 | -5 | 84* | 4 | -5
O=C(COc1ccc(Br)cc1)NNC(=O)c1ccc(-n2cncn2)c([N+](=O)[O-])c1 | . | -9 | 5 | . | 7 | .
